Pol kappa inh – inhibitors of human DNA polymerase kappa | Q9UBT6 | purified Pol kappa, fluorescent DNA synthesis assay, 10 min | 400,000 tested, 0.53% active | Potency, µM (titrated, usually from 107 µM), actives largely listed as inhibitors
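10 nM Pol kappa preincubated 15 min at room temperature with compounds, then reaction started with substrate at 50 nM final. Fluorescence read kinetically at 0 and 10 min; buffer-only wells served as negative control.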
POLB inh – DNA polymerase beta (human) inhibition; Pol beta primer extension/strand displacement, fluorescence kinetic; AID 485314; 340,000 tested, 1.3% active; Potency, µM (top dose mostly 114 µM), most hits filed as inhibitors
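Pol beta (10 nM) was preincubated with compound for 15 min at room temperature. The reaction was then started with 50 nM substrate and read immediately and after a further 10 min at room temperature.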
WRN inhibitor – inhibitors of human WRN helicase; WRN helicase unwinding, fluorescent forked duplex, kinetic; Potency, µM (highest dose often 114 µM), hits mostly inhibitors; Q14191; 360,000 tested, 0.46% active; note: nearly all actives have a fitted effect of over 55% in size
Target sequence (Q14191 whole entry, looked up): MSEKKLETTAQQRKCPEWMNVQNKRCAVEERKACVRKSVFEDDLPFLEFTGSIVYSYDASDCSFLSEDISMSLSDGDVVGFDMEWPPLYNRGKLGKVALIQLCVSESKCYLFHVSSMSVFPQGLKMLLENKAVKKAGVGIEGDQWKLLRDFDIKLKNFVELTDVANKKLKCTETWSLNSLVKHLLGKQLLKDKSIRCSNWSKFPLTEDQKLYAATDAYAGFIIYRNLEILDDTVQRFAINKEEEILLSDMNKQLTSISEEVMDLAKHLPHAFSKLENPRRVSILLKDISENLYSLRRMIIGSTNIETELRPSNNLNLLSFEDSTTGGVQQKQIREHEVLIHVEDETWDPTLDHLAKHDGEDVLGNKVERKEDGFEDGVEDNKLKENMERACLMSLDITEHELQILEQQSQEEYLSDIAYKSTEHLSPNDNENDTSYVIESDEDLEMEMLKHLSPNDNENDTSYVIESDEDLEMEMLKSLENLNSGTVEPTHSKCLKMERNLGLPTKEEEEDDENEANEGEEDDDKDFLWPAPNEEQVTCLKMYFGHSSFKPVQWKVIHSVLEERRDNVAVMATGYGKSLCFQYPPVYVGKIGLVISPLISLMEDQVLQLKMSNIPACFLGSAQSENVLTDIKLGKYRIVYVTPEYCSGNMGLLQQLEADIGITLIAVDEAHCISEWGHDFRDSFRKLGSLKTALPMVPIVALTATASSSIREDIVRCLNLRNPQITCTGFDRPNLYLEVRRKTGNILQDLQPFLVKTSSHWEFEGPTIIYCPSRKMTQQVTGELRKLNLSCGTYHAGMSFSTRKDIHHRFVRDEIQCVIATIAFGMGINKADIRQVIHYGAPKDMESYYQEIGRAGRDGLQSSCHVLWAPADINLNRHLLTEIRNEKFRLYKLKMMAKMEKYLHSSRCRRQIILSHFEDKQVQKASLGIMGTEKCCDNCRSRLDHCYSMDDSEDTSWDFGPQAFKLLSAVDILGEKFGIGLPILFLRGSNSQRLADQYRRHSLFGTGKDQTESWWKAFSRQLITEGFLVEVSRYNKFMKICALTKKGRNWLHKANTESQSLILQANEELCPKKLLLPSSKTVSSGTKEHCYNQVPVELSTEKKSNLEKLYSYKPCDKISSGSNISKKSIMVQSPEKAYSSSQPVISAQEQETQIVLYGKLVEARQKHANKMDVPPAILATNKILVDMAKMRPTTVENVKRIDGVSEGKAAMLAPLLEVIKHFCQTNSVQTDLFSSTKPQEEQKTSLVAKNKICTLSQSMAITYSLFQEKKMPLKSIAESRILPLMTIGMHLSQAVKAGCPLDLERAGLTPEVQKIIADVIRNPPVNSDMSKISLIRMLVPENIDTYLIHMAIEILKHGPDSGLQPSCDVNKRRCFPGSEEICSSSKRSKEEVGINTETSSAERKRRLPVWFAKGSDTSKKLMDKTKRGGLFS
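Kinetic fluorescence helicase assay: unwinding of a quenched forked DNA duplex (100 nM final) with 2 mM ATP final raises red fluorescence (525/598 nm). Compounds sat 15 min at room temperature with 20 nM WRN beforehand.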
POLH inh – blocks human DNA polymerase eta activity. Q9Y253. recombinant Pol eta, fluorescent DNA replication assay. Potency, µM (highest dose often 114 µM), actives largely listed as inhibitors. 390,000 tested, 1.2% active. AID 588591
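Pol eta at 10 nM preincubated with compounds 15 min at room temperature; reaction started with fluorescent substrate (50 nM final) and read kinetically at 0 and 10 min.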
FEN1 inhibitor – inhibitors of human flap endonuclease 1 | P39748 | Recombinant FEN1 flap cleavage, fluorescence, 15 min | Potency, µM (series often up to 114 µM), hits mostly inhibitors | 390,000 tested, 0.35% active; note: nearly all actives have a fitted effect of over 65% in size
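Reaction started by adding substrate (50 nM final) to 10 nM enzyme after 15 min room-temperature compound preincubation. Reads at 0 and 15 min, with data normalized and fitted to a four-parameter Hill equation.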
Pol iota inh – DNA polymerase iota (human) inhibition. Q9UNA4. Pol iota fluorescent replication assay, 10 min. 390,000 tested, 1% active. AID 588590. Potency, µM (highest dose often 115 µM), most hits filed as inhibitors
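Pol iota at 10 nM preincubated 15 min with compounds at room temperature; reaction started with fluorescent substrate, 50 nM final. Fluorescence read kinetically at 0 and 10 min; buffer-only wells as negative control.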
Hits are given with their value; . = inactive; ? = inconclusive; / = no result shown; [ ] = remark or other dose. Most compounds without a hit are left out; they make up all but 2.4% or so of the library. Calls come from the whole dose curve; as a rule, active = well fitted curve in the direction sought with a large enough effect; inconclusive = small, poorly fitted or top-dose-only effect, or another doubt; inactive = no such curve, though single readings can be large; an effect the other way counts as inactive or inconclusive.

SMILES	Pol kappa inh	POLB inh	WRN inhibitor	POLH inh	FEN1 inhibitor	Pol iota inh
CS(=O)(=O)C1=NSC2=NC(=O)/C(=C\c3ccc(-c4ccccc4)o3)C(=N)N21	/	.	/	/	/	/
COCCN1C(=O)/C(=C/c2ccc(N3CCCC3)cc2C)SC1=S	.	.	79µM	.	.	?
CC(=O)Oc1cc2c3c(c1)/C(=C1/SC(=S)NC1=O)C(=O)N3C(C)(C)C=C2C	.	?	?	79µM	?	?
CCN(CC)S(=O)(=O)c1ccc2c(c1)N(CC(=O)Nc1ccc(F)cc1F)C(=O)C1CCCN21 (configuration not stated)	.	.	/	.	.	.
CN(C)c1ccc(C(I)C(I)c2ccnc3ccccc23)cc1 (configuration not stated)	.	/	/	/	79µM	.
CCc1ccc(N=C2NC(=O)/C(=C/c3ccc(OCC(=O)O)c(OC)c3)S2)cc1	.	20µM	?	.	?	?
CN(C)S(=O)(=O)c1ccc(C(=O)OCC(=O)c2csc(N3CCCCC3)n2)cc1	.	/	.[11.6 µM]	79.4µM	.	?
CCc1ccccc1NC(=O)CSC1=C(C#N)C(c2ccc3c(c2)OCO3)C2=C(CCCC2=O)N1 (configuration not stated)	.	22µM	.	.	.	.
CN1CCN(C2=C(NS(=O)(=O)c3ccccc3)C(=O)c3ccccc3C2=O)CC1	.	.	.	.	.	.
CC1=CC(c2ccccc2)n2nc(N3C(=O)c4ccccc4C3=O)nc2N1 (configuration not stated)	45µM	.	.	.	.	.
Cn1nnc(NC(=S)NC(=O)/C=C/c2ccco2)n1	?	?	?	18µM	?	?
CCOC(=O)CNS(=O)(=O)c1cc(-c2nn(C)c(=O)c3ccccc23)ccc1C	?	35.5µM	.	?	.	25.1µM
Cc1nc2cc(N3CCOCC3)c(NC(=O)C3CC3)cc2c(=O)n1Cc1ccccc1	?	.	.	20µM	.	?
COc1ccccc1NC(=O)C(=O)c1cc(C)n(-c2cc(C)cc(C)c2)c1C	.	.	/	.	.	.
COC(=O)c1cccc(NC(=O)N(C)CCc2c(C)nn(C)c2C)c1	.	.	/	.	.	.
COc1ccccc1/C=C(/CC(=O)NCc1ccccc1)c1nc2ccccc2s1	.	20µM	.	?	.	.
c1ccc(-c2oc3ncnc(NCCCN4CCOCC4)c3c2-c2ccccc2)cc1	.	.	.	.	.	.
CC[N+](C)(C)c1ccc(/C=C/c2ccc3ccccc3n2)cc1	.	/	/	/	45µM	.
C=C1C(=O)OC2C[C@@]3(C)CCCC(=C)[C@@H]3CC12 (some centres not stated)	.[19.4 µM]	/	/	/	/	/
N#C/C(=C\c1ccc(/C=C(/C#N)c2nn(CCO)c(N)c2C#N)cc1)c1nn(CCO)c(N)c1C#N	.	.	56.2µM	.	?	.
COc1ccc(C2=C(C)C(N3CCN(C(=O)c4ccco4)CC3)=NS2(=O)=O)cc1	.	50µM	.	.	.	?
O=C(NC1CCCCC1)c1cc(Nc2cccc(C(F)(F)F)c2)nc2ccccc12	.	?	/	.	.	.
C=CCn1c(=O)[nH]c2cc(C(=O)N3CCN(c4cccc(Cl)c4)CC3)ccc2c1=O	.	.	.	?	.	89.1µM
CNC(=S)N/N=C/c1ccc(-c2ccc(Cl)c([N+](=O)[O-])c2)o1	.	8.9µM	?	.	.	.
CCc1ccc(S(=O)(=O)c2nnn3c2nc(Nc2ccc(NC(C)=O)cc2)c2sccc23)cc1	.	.	/	?	.	79.4µM
SMILES	Pol kappa inh	POLB inh	WRN inhibitor	POLH inh	FEN1 inhibitor	Pol iota inh
CC[N+]1(C)CCC(O)(/C=C/c2ccccc2)C(C(=O)/C=C/c2ccccc2)C1 (configuration not stated)	.	/	11.2µM	?	.	?
COC(=O)CCNC(=O)Cc1ccc(S(=O)(=O)N2CCCCC2)s1	.	/	.[11.6 µM]	79µM	.	?
Cc1cc(C)cc(C(=O)Oc2coc(CSc3nnc(NC(=O)C4CC4)s3)cc2=O)c1	.	.	.	?	.	?
CCCCNC(=O)COC(=O)c1c2c(nc3ccccc13)/C(=C/c1cccs1)CC2	.	25µM	.	?	.	.
CCOc1cc(/C=C2\C(=O)N(c3cccc(C(=O)O)c3)N=C2C(F)(F)F)ccc1OCC(=O)Nc1ccccc1OC	/	20µM	/	/	/	/
Cc1ccc2[nH]c3nc(N/N=C/c4cccc(O)c4)nnc3c2c1	.	5.01µM	.	.	.	?
CCOc1ccc(CCNC(=O)c2ccc(C)c(-n3c(C)nc4cccnc43)c2)cc1OCC	.	.	/	.	.	.
S=c1[nH]nc(-c2cc(-c3ccco3)[nH]n2)n1-c1cccc2ccccc12	.	25µM	.	?	.	?
O=C(NC1(C(F)(F)F)NC(=O)N(CCc2ccccc2)C1=O)c1ccccc1Cl (configuration not stated)	.	.	/	.	.	.
CC(C)(C)[C@]1(O)CCN2CC3c4ccccc4CCc4cccc(c43)[C@@H]2C1 (some centres not stated)	.[19.4 µM]	.	/	.	/	.
CCC(C)c1ccc(OCC(=O)Nc2cccc(-c3nc4ncccc4o3)c2)cc1 (configuration not stated)	.	?	/	.	.	.
O=C(CN(c1cc(C(F)(F)F)ccc1Cl)S(=O)(=O)c1ccccc1)NCCc1ccccc1	.	.	/	.	.	.
COc1cccc(/C=C2/NC(=O)N(CC(=O)Nc3ccc(C)cc3)C2=O)c1OCc1cccc(C(=O)O)c1	79µM	50µM	?	?	?	?
CN(C)c1ccc(/C=C2\CCC/C(=C\c3ccccc3)C2=O)cc1	.	.	50µM	?	.	?
c1ccc2nccnc2c1	.	/	/	/	.	.
O=C(O)C1(C(=O)O)CCCC1	.	/	.	.	.	.
CCc1ccccc1OCC(=O)Nc1nc(-c2cccnc2)cs1	.	.	.	.	.	.
CCNc1nc(C#N)nc(N2CCOCC2)n1	.	/	/	/	.	.
COC(=O)c1c(NC(=O)CN2C(=O)NC3(CCC(C)CC3)C2=O)sc2c1CCC2 (configuration not stated)	.	/	.	.	.	?
O=C(NN=C1CCCC1)c1cccc(O)c1	.	.	.	.	.	.
Cc1cc(C)c2nc3c(c(C(=O)O)c2c1)CCC3	.	18µM	.	14µM	.	?
CC[N+](CC)(CC)CCOc1ccc(/C=C\c2ccccc2)cc1	.[19.4 µM]	/	/	/	/	/
CCCNC(=O)CN1C(=O)c2c(c3ccccc3n2C)C1c1ccc(OC)cc1 (configuration not stated)	.	.	/	.	.	.
O=C(O)Cc1ccc(NC(=O)c2ccc3c(c2)C(=O)N(Cc2ccccc2)C3=O)cc1	/	/	.	.	/	/
O=C(O)C(S)[C@@H](S)C(=O)O (some centres not stated)	22µM	/	/	/	/	/
SMILES	Pol kappa inh	POLB inh	WRN inhibitor	POLH inh	FEN1 inhibitor	Pol iota inh
COC(=O)c1cccnc1-n1c(=O)c2cccnc2n(CC(=O)Nc2cccc(C(F)(F)F)c2)c1=O	.	.	/	.	.	.
CCn1c(SCC(=O)Nc2oc(-c3ccccc3)c(-c3ccccc3)c2C#N)nnc1-c1ccncc1	?	.	.[11.6 µM]	70.8µM	.	?
Cc1ccccc1C(=O)Nc1ccc(C(=O)N/N=C/c2ccc(F)cc2)cc1	.	40µM	.	.	.	.
COc1ccc(C(=O)Nc2ccc(S(=O)(=O)Nc3nccc(C)n3)cc2)cc1	.	.	.	.	.	.
O=C(CSc1nccn1-c1ccccc1)c1ccc(Cl)cc1	.	.	.	.	.	.
CC(C)CC(=O)Nc1ccc(-c2nnn(CC(=O)NCc3ccco3)n2)cc1	.	?	.[11.6 µM]	.	.	79µM

Assay outcomes from PubChem BioAssay.
